The nature of assay [1]: compounds binding Alexa647 anti-His antibody – biochemical, small-molecule microarray, 635 nm fluorescence, artefact control for SMM control protein annotation, primary screen (AID 1128).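 Further: score merges feature fluorescence with signal-to-noise for each printed compound spot.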 Particulars: higher = more signal.
Assay [2] concerns Human papillomavirus type 1a E7 protein (residues 1-88). Kind of assay: HPV1a E7 small-molecule binders, primary screen, biochemical, small-molecule microarray, residues 1-88, 635 nm (AID 1129). Particulars: small-molecule microarray binding, fluorescence 635 nm; higher = more signal.
Assay [3] has as its target Focal adhesion kinase 1 (Homo sapiens) (UniProt Q05397). Kind of assay: PTK2 protein binding on printed compound slides – biochemical, small-molecule microarray, 635/667 nm fluorescence, BSA, DTT, primary screen (AID 1130).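 Further: composite of spot emission at 667 nm and signal to noise over triplicate slides.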 The settings on record: 635 nm fluorescence, higher = more signal.
For assay [4], the system named is Fibrinogen (Alexa647-labelled). Kind of assay: Alexa647-fibrinogen binding to printed small molecules – biochemical, small-molecule microarray, 635/667 nm fluorescence, artefact control for SMM control-protein annotation, profiling panel (AID 1131).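 Further: z-score merges 667 nm fluorescence with per-spot signal-to-noise over triplicate slides.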 The settings on record: fibrinogen-A647 binding fluorescence, higher = more signal.
Assay [5] has as its target Follistatin (Homo sapiens) (UniProt P19883). In words: FST protein binding to printed compounds – biochemical, small-molecule microarray, 635/667 nm fluorescence, primary screen (AID 1132). Particulars: 635 nm fluorescence, higher = more signal.
For assay [6], the target named is Fibroblast growth factor 2 (Homo sapiens) (UniProt P09038). In words: basic fibroblast growth factor binding to printed compounds – biochemical, small-molecule microarray, 635/667 nm fluorescence, primary screen (AID 1133). Particulars: FGF2, fluorescence 635/667, higher = more signal.
Assay [7] in a line: JC-1 mitochondrial potential readout, lung cancer cells – cell-based, A549, JC-1 fluorescence, basal, 24 h, 100 nL, profiling panel (AID 1138).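 Further: A549 lung adenocarcinoma cells under basal conditions with no added stimulus; test concentration not given here.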 The settings on record: higher = more signal.
For assay [8], the system named is Lefty1. In words: Lefty1 protein binding to printed compounds – biochemical, small-molecule microarray, 635/667 nm fluorescence, primary screen (AID 1139). The settings on record: fluorescence 635/667, higher = more signal.
In assay [9] the test system is wheat germ agglutinin (Triticum aestivum), Alexa647-labelled. Kind of assay: Alexa647-WGA lectin binding to printed small molecules – biochemical, small-molecule microarray, 635/667 nm fluorescence, artefact control for SMM control-protein annotation, profiling panel (AID 1140).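 Further: score merges 667 nm feature emission with signal to noise over triplicate slides.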 The settings on record: WGA-A647 binding, 635 nm fluorescence, higher = more signal.
Assay [10] has as its target Luciferin 4-monooxygenase (Photinus pyralis) (UniProt P08659). In words: inhibition of purified Photinus pyralis luciferase – biochemical, luminescence, purified enzyme, 2006 set, primary screen (AID 1141).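 Further: cell-free assay with purified firefly luciferase at 100 ng per well in PBS; test concentration not given here.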 The settings on record: purified firefly luciferase, SteadyGlo luminescence, 30 min; higher = more signal, called active from +8 up or from −8 down.
For assay [11], the system named is Wnt5a (protein binding on small-molecule microarray). In words: small molecules binding Wnt5a protein – biophysical, small-molecule microarray, 635/667 nm fluorescence, primary screen (AID 1142).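 Further: fluorescence read at 667 nm with signal to noise per printed feature.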 The settings on record: 635 nm fluorescence, higher = more signal.
The nature of assay [12]: ATP-based viability of Huh7 replicon cells – cell-based, CellTiter-Glo luminescence, basal, 48 h, cytotoxicity control for HCV replication inhibitor project, primary screen (AID 1143).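 Further: Huh7 hepatoma cells carrying a hepatitis C replication reporter with no stimulus; test concentration not given here.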 The settings on record: higher = more signal, called active from +8 up or from −8 down.
Assay [13] in a line: Pseudomonas biofilm growth suppression – PAO1 strain, BacTiter-Glo luminescence, LB-PBS, primary screen (AID 1144). Particulars: P. aeruginosa PAO1 biofilm, 12 h, higher = more signal.
Assay [14] is described as follows: basal CRE-LacZ reporter activity in PC12 – cell-based, unstimulated, primary screen (AID 1145). Particulars: no forskolin, luminescence, 4.5 h, higher = more signal, called active from +8 up or from −8 down.
Assay [15] in a line: forskolin-driven CRE-LacZ activity in PC12 – cell-based, CRE-LacZ reporter, forskolin-stimulated, primary screen (AID 1146).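 Further: PC12 cells with 6xCRE LacZ reporter stimulated by forskolin 10 µM; beta-galactosidase reporter signal reflecting CREB driven transcription.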 Particulars: luminescence, 4.5 h, higher = more signal, called active from +8 up or from −8 down.
Assay [16] deals with Streptavidin (Streptomyces avidinii) (UniProt P22629). In words: compounds binding control protein streptavidin – biophysical, small-molecule microarray, 635/667 nm fluorescence, artefact control for SMM compound annotation, primary screen (AID 1147).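 Further: signal reflects streptavidin binding to arrayed compounds as a control protein.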 The settings on record: higher = more signal.
Assay [17] in a line: probe aInhba binding on compound microarray – biochemical, small-molecule microarray, 635/667 nm fluorescence, primary screen (AID 1148).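 Further: score merges 667nm spot fluorescence with signal-to-noise for antibody binding to printed compounds.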 Particulars: higher = more signal.
In assay [18] the target is Torsin-1A (Homo sapiens) (UniProt O14656). In words: TOR1A wild-type binding on microarray – cell lysate, small-molecule microarray, lysate, 635/667 nm, primary screen (AID 1149). Particulars: COS7 hTOR1A-WT lysate, 635 nm fluorescence, higher = more signal.
Assay [19] shares this target. Kind of assay: torsin A mutant lysate binding on microarrays – cell lysate, small-molecule microarray, COS7 lysate, 635/667 nm fluorescence, primary screen (AID 1150).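 Further: score pools 667 nm emission and signal to noise measuring lysate protein binding.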 Particulars: COS7 hTOR1A mutant lysate, 635 nm fluorescence, higher = more signal.
The test system of assay [20] is Sonic hedgehog protein (Shh). Kind of assay: Sonic hedgehog microarray binding compounds – biochemical, small-molecule microarray, 635/667 nm fluorescence, primary screen (AID 1151).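 Further: Shh protein binding to compounds spotted on small-molecule microarray slides; score combines spot fluorescence intensity with signal-to-noise across triplicate slides.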 Particulars: 635 nm fluorescence, higher = more signal.

The structures appear in SMILES notation. Activity calls are given as the source filed them. Unless noted, how the calls were made is not given here.

Sequence of Streptavidin (Streptomyces avidinii) (P22629 whole entry, looked up): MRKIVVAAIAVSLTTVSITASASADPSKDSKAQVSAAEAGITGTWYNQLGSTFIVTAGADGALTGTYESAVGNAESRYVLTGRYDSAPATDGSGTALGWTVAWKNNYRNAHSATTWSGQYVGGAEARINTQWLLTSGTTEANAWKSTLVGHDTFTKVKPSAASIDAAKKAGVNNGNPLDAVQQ
Sequence of Luciferin 4-monooxygenase (Photinus pyralis) (P08659 whole entry, looked up): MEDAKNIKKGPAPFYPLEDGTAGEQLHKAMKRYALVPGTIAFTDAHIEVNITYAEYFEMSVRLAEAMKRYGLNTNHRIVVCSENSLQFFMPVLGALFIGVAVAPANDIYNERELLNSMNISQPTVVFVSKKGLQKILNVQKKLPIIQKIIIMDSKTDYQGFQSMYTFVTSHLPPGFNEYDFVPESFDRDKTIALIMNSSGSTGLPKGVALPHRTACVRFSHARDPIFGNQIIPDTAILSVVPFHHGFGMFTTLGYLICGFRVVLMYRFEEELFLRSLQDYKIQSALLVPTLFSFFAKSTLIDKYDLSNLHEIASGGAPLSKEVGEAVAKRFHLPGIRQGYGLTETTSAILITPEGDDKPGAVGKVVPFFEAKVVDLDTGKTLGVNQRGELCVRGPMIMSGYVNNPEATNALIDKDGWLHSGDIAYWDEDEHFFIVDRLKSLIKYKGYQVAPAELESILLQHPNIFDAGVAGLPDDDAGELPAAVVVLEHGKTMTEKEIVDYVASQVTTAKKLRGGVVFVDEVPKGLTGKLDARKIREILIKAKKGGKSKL
Sequence of Follistatin (Homo sapiens) (P19883 whole entry, looked up): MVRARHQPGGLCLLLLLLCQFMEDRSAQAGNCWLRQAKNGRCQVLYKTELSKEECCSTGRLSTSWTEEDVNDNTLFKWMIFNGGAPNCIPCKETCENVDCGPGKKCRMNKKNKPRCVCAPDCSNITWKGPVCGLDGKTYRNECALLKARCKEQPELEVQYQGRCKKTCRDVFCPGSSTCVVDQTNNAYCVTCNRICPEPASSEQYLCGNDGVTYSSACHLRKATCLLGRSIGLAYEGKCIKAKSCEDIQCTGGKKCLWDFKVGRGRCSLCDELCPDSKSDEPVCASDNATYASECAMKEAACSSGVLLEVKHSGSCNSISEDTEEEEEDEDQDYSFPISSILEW
Sequence of Focal adhesion kinase 1 (Homo sapiens) (Q05397 whole entry, looked up): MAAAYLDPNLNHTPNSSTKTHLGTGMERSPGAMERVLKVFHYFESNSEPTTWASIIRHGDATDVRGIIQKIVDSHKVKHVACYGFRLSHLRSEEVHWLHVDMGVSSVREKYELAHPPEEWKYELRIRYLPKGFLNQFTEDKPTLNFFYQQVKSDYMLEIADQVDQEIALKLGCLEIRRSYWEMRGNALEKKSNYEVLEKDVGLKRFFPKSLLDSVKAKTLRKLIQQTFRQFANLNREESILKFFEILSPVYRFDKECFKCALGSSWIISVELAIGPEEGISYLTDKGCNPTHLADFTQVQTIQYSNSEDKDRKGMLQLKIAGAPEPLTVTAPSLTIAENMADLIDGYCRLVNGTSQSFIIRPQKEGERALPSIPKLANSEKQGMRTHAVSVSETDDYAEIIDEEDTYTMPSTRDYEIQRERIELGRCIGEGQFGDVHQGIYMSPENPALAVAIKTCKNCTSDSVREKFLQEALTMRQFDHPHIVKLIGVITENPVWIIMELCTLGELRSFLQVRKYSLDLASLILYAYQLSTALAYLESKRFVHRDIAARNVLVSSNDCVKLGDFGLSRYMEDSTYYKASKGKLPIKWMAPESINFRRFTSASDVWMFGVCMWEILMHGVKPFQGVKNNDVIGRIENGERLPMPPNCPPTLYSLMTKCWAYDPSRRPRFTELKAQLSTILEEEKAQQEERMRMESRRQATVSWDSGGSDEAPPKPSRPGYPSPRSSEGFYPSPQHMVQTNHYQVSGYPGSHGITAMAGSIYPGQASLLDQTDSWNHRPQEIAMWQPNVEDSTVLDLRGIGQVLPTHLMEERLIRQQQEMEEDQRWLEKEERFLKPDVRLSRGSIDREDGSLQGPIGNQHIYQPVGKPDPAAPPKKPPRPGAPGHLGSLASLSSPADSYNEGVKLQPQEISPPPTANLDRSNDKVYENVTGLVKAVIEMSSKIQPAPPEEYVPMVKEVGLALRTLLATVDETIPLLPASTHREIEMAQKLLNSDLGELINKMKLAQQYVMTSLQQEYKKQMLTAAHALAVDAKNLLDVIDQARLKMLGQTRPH
Sequence of Fibroblast growth factor 2 (Homo sapiens) (P09038 whole entry, looked up): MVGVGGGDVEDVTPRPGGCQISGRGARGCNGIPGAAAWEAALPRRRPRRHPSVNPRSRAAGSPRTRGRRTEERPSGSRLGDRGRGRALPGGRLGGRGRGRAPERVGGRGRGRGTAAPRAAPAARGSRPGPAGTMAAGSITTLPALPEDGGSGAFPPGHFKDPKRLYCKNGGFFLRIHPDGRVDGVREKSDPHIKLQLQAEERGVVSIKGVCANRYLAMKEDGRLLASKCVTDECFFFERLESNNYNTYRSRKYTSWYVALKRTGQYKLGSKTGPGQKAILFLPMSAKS
Sequence of Torsin-1A (Homo sapiens) (O14656 whole entry, looked up): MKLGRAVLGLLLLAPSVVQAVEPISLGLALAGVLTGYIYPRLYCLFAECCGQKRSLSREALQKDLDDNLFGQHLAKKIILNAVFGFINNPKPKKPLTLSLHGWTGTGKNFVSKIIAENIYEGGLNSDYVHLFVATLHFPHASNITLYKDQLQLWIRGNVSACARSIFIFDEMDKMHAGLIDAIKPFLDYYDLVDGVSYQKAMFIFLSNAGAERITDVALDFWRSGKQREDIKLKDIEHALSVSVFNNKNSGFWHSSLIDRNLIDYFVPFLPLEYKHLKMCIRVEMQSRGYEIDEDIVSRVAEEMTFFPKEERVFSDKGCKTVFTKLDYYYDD

`COC(=O)[C@@]1(Cc2ccc(OC)cc2)[C@H]2c3cc(C(=O)N4CCCC4)n(Cc4ccc(OC(F)(F)F)cc4)c3C[C@H]2CN1C(=O)c1ccccc1`: the composite z-score was 1.36 in [1]; -0.376 in assay [2]; -0.438 in assay [3]; 1 in assay [4]; 0.451 in assay [5]; -0.702 in assay [6]. The composite z-score in assay [8] was -0.683; in [9], 1.09; in assay [11], 0.622; in [16] it was 1.73; in assay [17], 0.0925; in [18] it was -1.04. Also, the composite z-score in assay [19] is -0.89; in assay [20], -1.05. Besides, the z-score is 0.691 in assay [7]; 2.03 (inactive) in assay [10]; -3.34 (inactive) in assay [12]; 0.488 (inactive) in [13]; -0.565 (inactive) in assay [14]; -0.239 (inactive) in [15].
Take `COCC(=C=CC[C@@H](O)c1cccc(OCCO)c1)CCO`: the composite z-score in [1] is -0.128; in [2], -0.113; in assay [3], -0.128; in [4] it was 0.984; in assay [5], 0.734; in assay [6], 0.377. Moreover, the composite z-score in assay [8] is 0.565; in [9], 1.1; in [11], 0.332; in assay [16], 0.105; in assay [17] it was 0.0051; in assay [18] it was 1.96. Also, the figures for the composite z-score in [19] and in assay [20] were 0.675 and 1.23, respectively. Moreover, the z-score was 0.293 in [7]; -1.31 (inactive) in assay [10]; -0.35 (inactive) in assay [12]; 0.65 (inactive) in [13]; -0.205 (inactive) in assay [14]; 0.671 (inactive) in [15].
As for `COC(=O)C(CC#Cc1ccc2c(c1)[C@]1(C(=O)N2)[C@H](c2ccc(O)cc2)N2[C@H](c3ccccc3)[C@H](c3ccccc3)OC(=O)[C@H]2[C@@H]1C(=O)N1CCCCCCC1)C(=O)OC`, the composite z-score in [1] worked out at 0.792; in assay [2] it was 1.23; in assay [3], 1.47; in [4], 0.945; in assay [5], 1.43; in assay [6] it was 1.4. Further, the composite z-score in [8] is 0.966; in [9], 1.35; in assay [11] it was 0.851; in assay [16] it was 1.26; in assay [17], 1.36; in assay [18] it was 0.78. The composite z-score in assay [19] came out at 0.592; in assay [20], 0.777. In addition, the z-score was 1.21 in assay [7]; -1.99 (inactive) in assay [10]; -3.72 (inactive) in [12]; -1.77 (inactive) in assay [13]; -0.0515 (inactive) in [14]; -0.507 (inactive) in assay [15].
Consider `[N-]=[N+]=NC[C@H](Cc1ccccc1)NC(=O)c1ccccc1`, for which the composite z-score in assay [1] is 0.568; in assay [2], -0.165; in assay [3], 0.161; in assay [4] it was -0.0208; in [5] it was -0.487; in [6], -0.0599. The composite z-score in assay [8] was -0.156; in assay [9] it was 0.736; in assay [11] it was -0.022; in assay [16] it was 0.148; in assay [17] it was -0.0695; in [18] it was 0.601. Moreover, the composite z-score was 0.265 in assay [19] and -0.0168 in [20]. Moreover, the z-score is 1.21 in assay [7]; -0.53 (inactive) in [10]; -0.34 (inactive) in [12]; 0.138 (inactive) in assay [13]; 0.6 (inactive) in assay [14]; -0.308 (inactive) in assay [15].
`COc1ccc(C#Cc2ccc3c(c2)[C@]2(C(=O)N3)[C@H](C(=O)Nc3nc4ccccc4s3)[C@H]3C(=O)O[C@H](c4ccccc4)[C@H](c4ccccc4)N3[C@@H]2c2ccccc2OCCO)cc1`: the composite z-score was determined as 0.395 in assay [1]; 1.1 in assay [2]; 0.446 in assay [3]; 0.969 in [4]; 1.16 in assay [5]; 0.0821 in [6]. The composite z-score in [8] turned out to be 0.262; in [9], 0.371; in assay [11], 0.189; in [16] it was 0.689; in assay [17], 0.0569; in assay [18], 0.076. Moreover, the composite z-score in assay [19] worked out at 0.0705; in assay [20], 0.912. Moreover, the z-score in assay [7] was -1.98; in assay [10], -0.364 (inactive); in [12], -4.68 (inactive); in [13] it was -0.939 (inactive); in assay [14] it was -0.788 (inactive); in assay [15] it was -0.369 (inactive).

(Values after PubChem BioAssay.)
